Test results: PubChem BioAssay (NCI)
This is part of a sample that, as a whole, favours compounds with a hit. Of some 83,000 tested, about 20% had one in any assay.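 Note: values are percent growth. 100 is the growth of untreated cells, values between 100 and 0 indicate rising inhibition; between -100 and 0 indicates cell death.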 Unmarked numbers belong to inactive results. Activity calls are given as the source filed them. Rule for the calls: active = growth percent below 10; inactive = the rest.

Columns and labels:
Assay in all cases: NCI-60 one-dose screen, 48 h (100 = growth as untreated, 0 = no growth, -100 = all killed)
Details in all cases: 10 µM unless noted
HCT-15 colon = tested on: HCT-15 colon
HT29 colon = tested on: HT29 colon
SNB-75 CNS = tested on: SNB-75 CNS
SNB-19 CNS = tested on: SNB-19 CNS
U251 CNS = tested on: U251 CNS
SK-MEL-5 melanoma = tested on: SK-MEL-5 melanoma
UACC-62 melanoma = tested on: UACC-62 melanoma
SK-MEL-28 melanoma = tested on: SK-MEL-28 melanoma
SK-MEL-2 melanoma = tested on: SK-MEL-2 melanoma
EKVX NSCLC = tested on: EKVX NSCLC
SN12C renal = tested on: SN12C renal
UO-31 renal = tested on: UO-31 renal
ACHN renal = tested on: ACHN renal
CAKI-1 renal = tested on: CAKI-1 renal
A498 renal = tested on: A498 renal
HL-60(TB) leukemia = tested on: HL-60(TB) leukemia
CCRF-CEM leukemia = tested on: CCRF-CEM leukemia
LOX IMVI melanoma = tested on: LOX IMVI melanoma
TK-10 renal = tested on: TK-10 renal

| Compound | growth (HCT-15 colon) | growth (HT29 colon) | growth (SNB-75 CNS) [%] | growth (SNB-19 CNS) [%] | growth (U251 CNS) [%] | growth (SK-MEL-5 melanoma) [%] | growth (UACC-62 melanoma) [%] | growth (SK-MEL-28 melanoma) [%] | growth (SK-MEL-2 melanoma) | growth (EKVX NSCLC) [%] | growth (SN12C renal) [%] | growth (UO-31 renal) | growth (ACHN renal) | growth (CAKI-1 renal) [%] | growth (A498 renal) [%] | growth (HL-60(TB) leukemia) | growth (CCRF-CEM leukemia) | growth (LOX IMVI melanoma) | growth (TK-10 renal) [%] |
| --- | --- | --- | --- | --- | --- | --- | --- | --- | --- | --- | --- | --- | --- | --- | --- | --- | --- | --- | --- |
| C/C=C(/C)C(=O)O[C@H]1CC[C@@]2(C)[C@@H]3CC[C@H]4[C@]5(O)C[C@H](O)[C@@]6(O)[C@@H](CN7C[C@@H](C)CC[C@H]7[C@@]6(C)O)[C@]5(O)C[C@@]42O[C@@]13O | 98.4% | 92.4% | 79.9 | 112 | 103 | 102 | 127 | 124 | 0.648% (active) | 107 | 115 | 81% | 113% | 103 | 127 | 128% | 106% |  |  |
| CN1C2CCC1[C@@H](COC(=O)c1ccccc1)[C@@H](O)C2 (stereo partly specified) | 111% | 91.3% | 83.5 | 102 | 103 | 112 | 96 | 128 | 104% | 104 | 105 | 91.8% |  | 122 | 144 | 81.7% | 94.3% | 103% | 131 |
| C=CCOC(=O)C(Br)CC (stereo unspecified) | 108% | 110% | 97.1 | 109 | 101 | 99.3 | 98.8 | 110 |  | 107 | 111 | 94.6% | 100% | 101 | 90.4 | 101% | 107% | 95.8% | 103 |
| Cc1ccc(S(=O)(=O)n2cc([C@@]3(O)C[C@H](CSC#N)OC3=O)c3ccccc32)cc1 | 70% | 54.3% | 67.8 | 97.5 | 40.9 | 66.6 | 76.3 | 96.2 | 61% | 102 | 60.7 | 56.2% | 63% | 66.8 | 97.1 | 80.1% | 31.7% | 49.4% | 64.2 |
| O=C1CCCCC1CN1CCCCC1 (stereo unspecified) | 99.9% | 85.3% | 109 | 108 | 100 | 104 | 99.4 | 106 |  | 104 | 99.9 | 88.7% | 102% | 102 | 96.6 | 93.4% | 98.7% | 95.4% | 90.4 |
| COc1cc(C2C3=C(CCCC3=O)N(CCO)c3cc4c(cc32)CCC4)cc(OC)c1OC (stereo unspecified) | 89.2% | 71.7% | 99.5 | 87.3 | 88.3 | 87.1 | 67.7 | 96.9 | 76.9% | 81.2 | 92.6 | 67.8% | 94.9% | 64 | 100 | 102% | 20.3% | 80.4% |  |
| C[C@]12CCc3sc(Nc4ccc(F)cc4F)nc3C1=CC[C@@H]1[C@@H]2CC[C@]2(C)C(=O)CC[C@@H]12 | 7.76% (active) | 30.1% | 69.4 | 74.1 | 40.7 | 76.9 | 67.6 | 84.4 | 76.4% | 78.4 | 64.1 | 42.9% | 37.7% | 38.4 | 77.8 | 21.4% | 10.1% | -49.7% (active) | 50.2 |
| CC[C@H](CC[C@@H](C)[C@H]1CC[C@H]2[C@@H]3CC[C@H]4C[C@]5(CC[C@]4(C)[C@H]3CC[C@]12C)OO[C@](C)(C(F)(F)F)O5)C(C)C | 97% | 102% | 66.7 | 90.4 | 100 | 99.4 | 83.2 | 89.9 | 101% | 96.2 | 81.2 | 78.8% | 98.7% | 81.7 | 97.3 | 106% | 100% | 92.9% | 109 |
| C=C[Se]CC(=O)/C=C/c1ccccc1 | 96.3% | 80.7% | 49.4 | 31.3 | 26.4 | 92.2 | 92.4 | 96.1 |  | 70.4 | 73.6 | 39.4% | 95.5% | 106 | 65.3 | 42.2% | 47.4% | 93.9% | 103 |
| C[C@]12CCc3sc(Nc4ccc(F)cc4)nc3C1=CC[C@@H]1[C@@H]2CC[C@]2(C)C(=O)CC[C@@H]12 | 32.2% | 35.5% | 66.7 | 67.4 | 47.2 | 71.3 | 69.6 | 46.5 | 76.8% | 78.3 | 73.8 | 59.8% | 77.9% | 68 | 75.7 | 49.8% | 14% | 56.6% | 94.4 |
| Cc1nnc([S-])o1.[Au+].c1ccc([PH+](c2ccccc2)c2ccccc2)cc1 | 8.98% (active) | 61.1% | 29.3 | 29.2 | 10.1 | 26.7 | 21.3 | 32.8 | 47.9% | 87.3 | 40.8 | 55.1% | 0.817% (active) | 41.6 | 90.5 | 6.51% (active) | 11.1% | 13.2% | 102 |
| C[C@]12CCc3sc(Nc4ccc(O)cc4)nc3C1=CC[C@@H]1[C@@H]2CC[C@]2(C)C(=O)CC[C@@H]12 | -68% (active) | 10.3% | 41.7 | 64.6 | 19.5 | 62 | 55.8 | 77.9 | 72.5% | 98 | 30.4 | -48.8% (active) | -17.3% (active) | 47.1 | 101 | 8.98% (active) | 8.33% (active) | -8.01% (active) | 22.8 |
| CCCCCCCCCCCCCCCCCC1OCC(COC(=O)O[C@@H](C(=O)O[C@H]2C[C@@]3(O)[C@@H](OC(=O)c4ccccc4)[C@@H]4[C@]5(OC(C)=O)CO[C@@H]5C[C@H](O)[C@@]4(C)C(=O)[C@H](OC(C)=O)C(=C2C)C3(C)C)[C@@H](NC(=O)c2ccccc2)c2ccccc2)O1 (stereo partly specified) | 99.4% | 5.3% (active) | 37.7 | 49.1 | 40.8 | 60.4 | 43.1 | 58.4 | 59.5% | 77.5 | 44.8 | 107% | 96.6% | 82.8 | 46 | 4.84% (active) | 18.5% | 37.5% | 102 |
| N#CCc1ccc(CC#N)cc1 | 96.5% | 92.4% | 101 | 93.2 | 93.6 | 101 | 92.3 | 101 | 99.4% | 97.7 | 86.7 | 89.8% | 103% | 97.1 | 78.8 | 92.9% | 100% | 101% | 100 |
| COCC1OC2OC3C(COC)OC(OC4C(COC)OC(OC5C(COC)OC(OC6C(COC)OC(OC7C(COC)OC(OC8C(COC)OC(OC1C(O)C2O)C(O)C8O)C(O)C7O)C(O)C6O)C(O)C5O)C(O)C4O)C(O)C3O (stereo unspecified) (tested in a mixture with another compound) | 103% | 109% | 86.1 | 110 | 105 | 103 | 107 | 112 | 65.7% | 105 | 97.6 | 97.3% |  | 102 | 111 | 132% |  | 102% | 146 |
